Bioassay records deposited in PubChem by National Center for Advancing Translational Sciences (NCATS).
In the library only some 10% were active in any assay of this set; here they are far more common.
Six1-Eya2 blk – Six1/Eya2 interaction inhibition. actives 0.56% (n = 360,000). AID 651725. AlphaScreen GST-Six1/His-Eya2 binding, biochemical; stronger effect = lower value. activity change, % (no concentration beside the values); in the data active means activity change below about -65%; inconclusive means mostly about -30% to -63%
Target sequence (O00167 whole entry, looked up): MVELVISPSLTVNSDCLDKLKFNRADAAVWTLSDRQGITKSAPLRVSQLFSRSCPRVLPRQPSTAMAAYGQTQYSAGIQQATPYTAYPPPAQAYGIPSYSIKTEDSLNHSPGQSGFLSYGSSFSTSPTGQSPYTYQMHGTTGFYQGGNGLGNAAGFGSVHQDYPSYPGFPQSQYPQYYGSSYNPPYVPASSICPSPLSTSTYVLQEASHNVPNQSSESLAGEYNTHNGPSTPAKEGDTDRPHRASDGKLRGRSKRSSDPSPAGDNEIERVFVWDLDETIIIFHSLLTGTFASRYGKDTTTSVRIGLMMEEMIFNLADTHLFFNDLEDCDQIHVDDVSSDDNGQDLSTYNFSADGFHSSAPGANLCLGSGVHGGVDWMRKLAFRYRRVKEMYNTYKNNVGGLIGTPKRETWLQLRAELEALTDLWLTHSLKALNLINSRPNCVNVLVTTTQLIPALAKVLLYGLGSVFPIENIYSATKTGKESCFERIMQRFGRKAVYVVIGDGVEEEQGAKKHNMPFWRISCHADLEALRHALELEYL
Target sequence (Q15475 whole entry, looked up): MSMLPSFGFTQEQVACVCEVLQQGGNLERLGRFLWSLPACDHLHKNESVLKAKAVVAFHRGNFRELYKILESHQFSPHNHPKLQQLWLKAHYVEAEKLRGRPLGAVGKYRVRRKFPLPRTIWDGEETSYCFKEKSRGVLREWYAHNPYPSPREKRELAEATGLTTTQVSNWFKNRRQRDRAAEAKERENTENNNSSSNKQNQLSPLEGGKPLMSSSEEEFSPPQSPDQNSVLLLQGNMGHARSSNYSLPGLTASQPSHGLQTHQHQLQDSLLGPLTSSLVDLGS
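Six1/Eya2 binding was read as AlphaScreen signal after compounds were pinned into GST-Six1 plus His-tagged Eya2 (5X stock 250/500 nM) in pH 8.0 Tris/NaCl/TCEP buffer, beads added, then incubated 1 h, 37 C, dark.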
HP1b chromo inh – HP1-beta chromodomain-methylated histone interaction inhibition | P83916 | AlphaScreen HP1-beta / biotin-H3K9me3 peptide binding | Potency, µM (titrated, usually from 114 µM), hits mostly inhibitors | actives 0.56% (n = 390,000) | AID 540317; further: nearly all actives have a fitted effect of over 70% in size
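HP1-beta protein (50 nM final) preincubated 30 min at room temperature with biotinylated H3(1-18)K9me3 peptide (50 nM) in PBS pH 7.4, 0.01% Tween-20, then compound added for 30 min. AlphaScreen streptavidin donor/nickel chelate acceptor beads (10 ug/mL final), 30 min dark, luminescence read.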
CtBP-E1A blk – inhibitors of CtBP/E1A interaction. AlphaScreen GST-E1A/His-CtBP binding, 1536-well; stronger effect = lower value. actives 0.49% (n = 340,000). activity change, % (concentration not given with the values); in the data active means activity change below about -65%; inconclusive means mostly about -30% to -63%
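Homogeneous bead-based format: GST-tagged E1A captured on glutathione donor beads, His-tagged CtBP on nickel acceptor beads; compounds precede bead addition by 2 h at 37 °C.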
BAZ2B inh – blocks human BAZ2B; actives 4.4% (n = 360,000); AlphaScreen BAZ2B-H3K14Ac peptide displacement; Potency, µM (doses to about 114 µM), usual class: inhibitors; Q9UIF8; further: nearly all actives have a fitted effect of over 60% in size
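Compounds, titrated to a top concentration of 110 uM, were incubated 30 min at room temperature with preformed BAZ2B/acetyl-K14 H3 peptide complex (50 nM each). Proximity signal was measured by AlphaScreen after 20 min with beads.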
JMJD2A Tudor – JMJD2A Tudor domain (human) inhibition. O75164. AlphaScreen JMJD2A-Tudor / H3K4me3 peptide binding. Potency, µM (series often up to 114 µM), most hits filed as inhibitors. actives 4.4% (n = 390,000); further: nearly all actives have a fitted effect of over 50% in size
G9a inh – G9a (human) methyltransferase inhibition | Q96KQ7 | G9a H3K9 monomethylation, AlphaScreen, 2 h | Potency, µM (highest dose often 102 µM), actives largely listed as inhibitors | actives 8.8% (n = 350,000); further: nearly all actives have a fitted effect of over 75% in size
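Step 1: enzyme (final 20 nM) with compound, 15 min RT. Step 2: substrate peptide 500 nM and SAM 20 uM, 2 h RT. Step 3: anti-H3K9me1 antibody and AlphaScreen beads, 10 min, then plate read.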
Hits are given with their value; – = inactive; ? = inconclusive; · = not tested or not shown; [ ] = dose if it differs, or a comment. Unless noted, the call rests on the fitted dose curve; in most records, active means well fitted inhibition curve with a large enough effect; inconclusive means small, poorly fitted or top-dose-only effect; inactive means no such curve, though single readings can be large or run the other way.

SMILES	Six1-Eya2 blk	HP1b chromo inh	CtBP-E1A blk	BAZ2B inh	JMJD2A Tudor	G9a inh
O=C(Cn1ncc2c3ccccc3n(Cc3cccc(Cl)c3)c2c1=O)Nc1ccc(F)cc1F	·	–	·	?	?	–
O=C(Cc1cccs1)N=Nc1c(O)[nH]c2ccccc12	–	–	–	–	–	–
COc1ccccc1-c1nn2c(C3COc4ccccc4O3)nnc2s1 (stereo not given)	–	–	–	–	–	3.55µM
c1ccc(OCc2nn3c(-c4ccccn4)nnc3s2)cc1	–	–	–	–	–	?
O=C1CC(SCCc2nc3ccccc3[nH]2)C(=O)N1c1ccc(F)cc1 (stereo not given)	–	–	–	–	–	45µM
Clc1ccc(-c2csc(NNC3=NCCCCC3)n2)cc1	–	–	–	–	?	–[2.33 µM]
CC(=O)c1cccc(OCC(=O)N(C)CC(=O)Nc2ccc(F)cc2)c1	–	–	–	–	–[11.4 µM]	–[12.7 µM]
Nc1ccc(Oc2ccc3nc(-c4ccccc4)c(-c4ccc([N+](=O)[O-])cc4)nc3c2)cc1	?	–	?	?	?	32µM
Cc1cccc(C)c1NC(=O)C(c1ccc(C(F)(F)F)cc1)n1c(=O)c(-c2ccccc2)nc2ccccc21 (stereo not given)	–	·	–	·	·	·
O=C1c2ccccc2NC(c2cccs2)N1O (stereo not given)	–	–	–	–	?	31.6µM
Cc1cc(C)nc(SCc2ccc(Cl)cc2)n1	–	–	–	–	–	–
Cc1cccc2sc(N(CCCN3CCOCC3)C(=O)CS(=O)(=O)c3ccc(F)cc3)nc12	–	–	–	–	–	56µM
N#Cc1c(Nc2ccccc2Cl)s[nH]c1=O	–	–	–	–	–	·
NC(=O)CSc1nnc(-c2ccc(S(=O)(=O)N3CCCC3)cc2)o1	–	–	–	–	–	11.2µM
CCC(=O)Nc1ccccc1-c1nc2ccccc2n(CC(=O)c2ccc(Br)cc2)c1=O	·	–	·	–	–	–
O=C(O)c1cc(F)c(S(=O)(=O)N2CCN(S(=O)(=O)c3ccc4c(c3)OCCO4)CC2)cc1F	·	·	·	·	–	·
CCCCCCCN1C(Nc2ccccc2)=NC[C@@H]1C	–	–	–	–	–	–[2.33 µM]
O=C(CCCc1ccccc1)NCCS(=O)(=O)N1CCN(c2ccc(F)cc2)CC1	–	–	–	–	–	?
Cc1cccc(-n2c(=O)c3c4c(sc3n3c(C)nnc23)CCCC4)c1	·	–	·	–	–	–
COc1ccc(NCc2cccn2-c2nnc(N3CCCCCC3)s2)cc1	·	?	·	–	45µM	?
COc1ccc(OC)c(NC(=O)Nc2nnc([C@H]3C[C@H](O)[C@@H](CO)O3)s2)c1	–	·	–	·	·	·
O=C(c1ccco1)N1CCN(C(=O)c2ccc(COc3ccc4c(c3)CCC4)o2)CC1	–	–	–	50µM	?	–[0.0925 µM]
COc1ccc(NC(=O)CN2CCN(S(=O)(=O)c3ccc(Cl)cc3)CC2)cc1Cl	–	–	–	–	–	–
Cc1ccc(NC(=O)CCc2nc3sc4c(c3c(=O)[nH]2)CCCC4)c(Br)c1	–	–	–	50.1µM	?	?
COc1cc(/C=N/Nc2nc3ccccc3[nH]2)cc(OC)c1O	?	?	?	?	–	28µM
SMILES	Six1-Eya2 blk	HP1b chromo inh	CtBP-E1A blk	BAZ2B inh	JMJD2A Tudor	G9a inh
N=C(N)SCCc1cnc[nH]1	–	–	–	–	–	7.5µM
O=C(NCC(c1cccnc1)N1CCc2ccccc2C1)C(=O)Nc1ccc(F)cc1F (stereo not given)	·	–	·	?	–	?
Cc1cccc(NC(=O)CSc2nc3ccc(NC(=O)COc4ccc(Cl)cc4)cc3s2)c1	·	–	·	–	–	–
Cc1ccc(CNc2ccc3c(c2)nc(C)n3C)cc1	–	–	–	?	–	25µM
COC(=O)C1CCN(C(=O)CSc2nc3ccc(OC)cc3[nH]2)CC1	–	–	–	–	–	50.1µM
CN(CC(=O)Nc1ccc(Cl)c(C(F)(F)F)c1)C(=O)c1cc(-c2ccncc2)nc2ccccc12	–	–	–	–	?	–[2.33 µM]
O=C(COc1ccc(Br)cc1)N/N=C1/SCC(=O)N1Cc1ccco1	–	?	–	?	16µM	–
CN1CCN(CC(=O)Nc2ccc(OCc3ccccc3)cc2)CC1	·	·	·	?	·	–[12.7 µM]
CCOc1ccc(NS(=O)(=O)c2ccc3[nH]c4c(c3c2)CCCCC4)cc1	·	–	·	–	28µM	?
O=S(=O)(NNc1nccc(C(F)(F)F)n1)c1cccc(Cl)c1Cl	–	–	·	–	–	8.9µM
O=C(NCCN1CCOCC1)C1CCN(S(=O)(=O)N2CCCCC2)CC1	–	–	–	–	–	–
COc1ccc(OCc2nc(C#N)c(N3CCN(c4ccc(OC)cc4)CC3)o2)cc1	?	–	?	?	?	11µM
CCc1ccccc1NC(=O)CNC(=O)CCc1nc2sc3c(c2c(=O)[nH]1)CCCC3	–	–	–	50.1µM	?	?
COCCCNC(=S)NNC(=O)c1cc(Cl)c(O)c(Cl)c1	–	–	–	–	–	–[12.7 µM]
C[C@@H](c1ccccc1)N1C[C@@H](COCc2ccccc2)Oc2cc(N3CCC[C@@H]3CO)ccc2S1(=O)=O	–	·	–	·	·	·
O=C(Nc1nccs1)c1csc([C@H]2C[C@H](O)[C@@H](CO)O2)n1	–	·	–	·	·	·
CC(=O)Nc1ccc2c(c1)C(=Nc1cccc(C)c1)c1ccccc1-2	–	?	–	·	32µM	·
CC(C)(C)Nc1scc(-c2ccccc2)[n+]1-c1ccccc1	–	–	–	50.1µM	–	44.7µM
FC(F)(F)c1nc2ccccc2n1CCNc1nc(CN2CCCCC2)cs1	–	–	–	–	–	45µM
N=c1c2c(ncn1Cc1ccco1)Oc1c(ccc3ccccc13)C2c1ccccc1 (stereo not given)	–	?	–	50µM	?	–[2.33 µM]
CC(C)CCNC(=S)Nc1ccccn1	–	–	–	–	–	1µM
CCN(CCCNc1cc2c(c(N)c1S(=O)(=O)O)C(=O)c1ccccc1C2=O)c1ccccc1	-65	·	–	·	·	·
COc1ccc(C(=O)Nc2ccccc2)cc1NC(=O)c1ccc([N+](=O)[O-])cc1	–	–	–	–	–	?
Cc1cc(C)c2c(=O)n(CC(=O)Nc3ccc(Br)c(C)c3)sc2n1	–	?	–	?	2.51µM	0.316µM
COc1cccc(C(=O)NCc2ccc3c(c2)cc(C)n3C)c1	–	–	–	?	?	50µM
O=C(C[n+]1cccc(O)c1)Nc1ccc(Br)cc1	–	–	–	–	–	–
CC(C)(C)OC(=O)NCc1nnc(-c2nc3ccccc3[nH]2)o1	·	·	·	·	–	·
COC(=O)c1ccc2c(=O)n(CCCCCC(=O)N3CCN(c4ccccc4)CC3)c(=O)[nH]c2c1	–	–	–	–	56µM	–
